In PubChem BioAssay (EPA / NIEHS):
Where “and” joins values, the source holds several entries; their conditions need not be identical. Equal values may be shown once. Calls of active or inactive are those of the source. How the source made its calls: active means hit-call score of the fitted dose curve at least 0.9, where 1 is the maximum; inactive means score below 0.9.

The compounds below were run on Interferon-inducible T-cell alpha chemoattractant (ITAC), CXCL11 (gene 6373) (assay: BSK_BE3C_ITAC: BioMAP Diversity Plus: BE3C Assay for Interferon-inducible T-cell alpha chemoattractant (ITAC) Biomarker Activity (AID 2284279)). Details: primary human bronchial epithelial cells.
Method in brief: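 ELISA read-out of I-TAC after 24 h chemical dosing of human lung primary bronchial epithelial cells; gain-of-signal fit vs DMSO baseline. Parallel SRB total-protein staining (0.1% SRB, 10% TCA fixation, 560 nm) assessed cytotoxicity.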

SMILES	outcome	AC50
O=C(O)C(F)(F)C(F)(F)C(F)(F)C(F)(F)C(F)(F)C(F)(F)C(F)F	inactive	
C=CC(=O)OCC(F)(F)C(F)(F)C(F)(F)COC(=O)C=C		45 µM (active) and 43 µM (active)
COC(F)(C(F)F)C(F)(F)F (centres undefined)	inactive	
O=S(=O)(O)CCC(F)(F)C(F)(F)C(F)(F)C(F)(F)F	inactive	
NC(=O)C(F)(F)C(F)(F)C(F)(F)C(F)F	inactive	
CCN=C1C=CC(=C(c2ccc(N(CC)CC)cc2)c2ccc(N(CC)CC)cc2)c2ccccc21		2.7 µM (active) and 2.3 µM (active)
OCCCC(F)(F)C(F)(F)C(F)(F)C(F)(F)C(F)(F)C(F)(F)C(F)(F)C(F)(F)F		50.2 µM (active) and 51.8 µM (active)
FC(F)(F)C(F)(F)C(F)(F)C(F)(F)C(F)(F)C(F)(F)CC[Si](Cl)(Cl)Cl	inactive	
OCC(O)CC(F)(F)C(F)(F)C(F)(F)C(F)(F)F (centres undefined)	inactive	
OCC(F)(F)C(F)(F)C(F)(F)C(F)(F)C(F)(F)C(F)(F)C(F)(F)C(F)(F)CO		39.6 µM (active) and 31.6 µM (active)
C=CC(=O)OCCC(F)(F)C(F)(F)C(F)(F)C(F)(F)F	inactive	
FC(F)(F)C(F)(F)C(F)(F)CC1CO1 (centres undefined)	inactive	
NC(=O)C(F)(F)C(F)(F)C(F)(F)C(F)(F)C(F)(F)C(F)(F)C(F)(F)F	inactive	
NC(=O)C(F)(F)C(F)(F)C(F)(F)C(F)(F)C(N)=O	inactive	
O=C(O)CCC(F)(F)C(F)(F)C(F)(F)C(F)(F)C(F)(F)C(F)(F)C(F)(F)F		3.43 µM (active) and 2.52 µM (active)
OCC(F)(F)C(F)(F)C(F)(F)CO	inactive	
NC(=O)C(F)(F)C(F)(F)C(F)(F)F	inactive	
CN(C(=O)C(F)(F)C(F)(F)C(F)(F)F)[Si](C)(C)C	inactive	
C[Si](Cl)(Cl)CCC(F)(F)C(F)(F)C(F)(F)C(F)(F)C(F)(F)C(F)(F)F	inactive	
O=C(O)C(F)(F)C(F)(F)C(F)(F)OC(F)(F)F	inactive	
NCC(F)(F)C(F)(F)C(F)(F)C(F)(F)C(F)(F)C(F)(F)C(F)(F)C(F)(F)F	inactive	
CCOC(=O)CC(=O)C(F)(F)C(F)(F)F	inactive	
O=S(=O)(OCC(F)(F)F)C(F)(F)C(F)(F)C(F)(F)C(F)(F)F	inactive	

These compounds were tested on Interleukin-8 (IL8), CXCL8 (gene 3576) (assay: BSK_BE3C_IL8: BioMAP Diversity Plus: BE3C Assay for Interleukin-8 (IL8) Biomarker Activity (AID 2284280)). Details: primary human bronchial epithelial cells.
Method in brief: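 Measured at 24 h after treatment, IL-8 from human primary bronchial epithelial cells is determined by ELISA, and the response is modelled as increasing relative to DMSO negative control.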

SMILES	outcome	AC50
O=C(O)C(F)(F)C(F)(F)C(F)(F)C(F)(F)C(F)(F)C(F)(F)C(F)F	inactive	
C=CC(=O)OCC(F)(F)C(F)(F)C(F)(F)COC(=O)C=C		13.2 µM (active) and 8.09 µM (active)
COC(F)(C(F)F)C(F)(F)F (centres undefined)	inactive	
O=S(=O)(O)CCC(F)(F)C(F)(F)C(F)(F)C(F)(F)F	inactive	
NC(=O)C(F)(F)C(F)(F)C(F)(F)C(F)F	inactive	
CCN=C1C=CC(=C(c2ccc(N(CC)CC)cc2)c2ccc(N(CC)CC)cc2)c2ccccc21		4.21 µM (active) and 3.7 µM (active)
OCCCC(F)(F)C(F)(F)C(F)(F)C(F)(F)C(F)(F)C(F)(F)C(F)(F)C(F)(F)F		11.4 µM (active) and 8.23 µM (active)
FC(F)(F)C(F)(F)C(F)(F)C(F)(F)C(F)(F)C(F)(F)CC[Si](Cl)(Cl)Cl	inactive	
OCC(O)CC(F)(F)C(F)(F)C(F)(F)C(F)(F)F (centres undefined)	inactive	
OCC(F)(F)C(F)(F)C(F)(F)C(F)(F)C(F)(F)C(F)(F)C(F)(F)C(F)(F)CO		19.7 µM (active) and 5.95 µM (active)
C=CC(=O)OCCC(F)(F)C(F)(F)C(F)(F)C(F)(F)F	inactive	
FC(F)(F)C(F)(F)C(F)(F)CC1CO1 (centres undefined)	inactive	
NC(=O)C(F)(F)C(F)(F)C(F)(F)C(F)(F)C(F)(F)C(F)(F)C(F)(F)F	inactive	
NC(=O)C(F)(F)C(F)(F)C(F)(F)C(F)(F)C(N)=O	inactive	
O=C(O)CCC(F)(F)C(F)(F)C(F)(F)C(F)(F)C(F)(F)C(F)(F)C(F)(F)F	inactive	
OCC(F)(F)C(F)(F)C(F)(F)CO	inactive	
NC(=O)C(F)(F)C(F)(F)C(F)(F)F	inactive	
CN(C(=O)C(F)(F)C(F)(F)C(F)(F)F)[Si](C)(C)C	inactive	
C[Si](Cl)(Cl)CCC(F)(F)C(F)(F)C(F)(F)C(F)(F)C(F)(F)C(F)(F)F	inactive	
O=C(O)C(F)(F)C(F)(F)C(F)(F)OC(F)(F)F	inactive	
NCC(F)(F)C(F)(F)C(F)(F)C(F)(F)C(F)(F)C(F)(F)C(F)(F)C(F)(F)F	inactive	
CCOC(=O)CC(=O)C(F)(F)C(F)(F)F	inactive	
O=S(=O)(OCC(F)(F)F)C(F)(F)C(F)(F)C(F)(F)C(F)(F)F	inactive	

These compounds were tested on Epidermal growth factor receptor (EGFR), EGFR (gene 1956) (assay: BSK_BE3C_EGFR: BioMAP Diversity Plus: BE3C Assay for Epidermal growth factor receptor (EGFR) Biomarker Activity (AID 2284281)). Details: primary human bronchial epithelial cells.
Method in brief: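 Measured 24 h after dosing in primary human bronchial epithelial cultures, EGFR was read by ELISA; gain of signal over DMSO control defined activity.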

SMILES	outcome	AC50
O=C(O)C(F)(F)C(F)(F)C(F)(F)C(F)(F)C(F)(F)C(F)(F)C(F)F	inactive	
C=CC(=O)OCC(F)(F)C(F)(F)C(F)(F)COC(=O)C=C	inactive	
COC(F)(C(F)F)C(F)(F)F (centres undefined)	inactive	
O=S(=O)(O)CCC(F)(F)C(F)(F)C(F)(F)C(F)(F)F	inactive	
NC(=O)C(F)(F)C(F)(F)C(F)(F)C(F)F	inactive	
CCN=C1C=CC(=C(c2ccc(N(CC)CC)cc2)c2ccc(N(CC)CC)cc2)c2ccccc21	inactive	
OCCCC(F)(F)C(F)(F)C(F)(F)C(F)(F)C(F)(F)C(F)(F)C(F)(F)C(F)(F)F		33 µM (active) and 21.3 µM (active)
FC(F)(F)C(F)(F)C(F)(F)C(F)(F)C(F)(F)C(F)(F)CC[Si](Cl)(Cl)Cl	inactive	
OCC(O)CC(F)(F)C(F)(F)C(F)(F)C(F)(F)F (centres undefined)	inactive	
OCC(F)(F)C(F)(F)C(F)(F)C(F)(F)C(F)(F)C(F)(F)C(F)(F)C(F)(F)CO		30 µM (active) and 25.2 µM (active)
C=CC(=O)OCCC(F)(F)C(F)(F)C(F)(F)C(F)(F)F	inactive	
FC(F)(F)C(F)(F)C(F)(F)CC1CO1 (centres undefined)	inactive	
NC(=O)C(F)(F)C(F)(F)C(F)(F)C(F)(F)C(F)(F)C(F)(F)C(F)(F)F	inactive	
NC(=O)C(F)(F)C(F)(F)C(F)(F)C(F)(F)C(N)=O	inactive	
O=C(O)CCC(F)(F)C(F)(F)C(F)(F)C(F)(F)C(F)(F)C(F)(F)C(F)(F)F	inactive	
OCC(F)(F)C(F)(F)C(F)(F)CO	inactive	
NC(=O)C(F)(F)C(F)(F)C(F)(F)F	inactive	
CN(C(=O)C(F)(F)C(F)(F)C(F)(F)F)[Si](C)(C)C	inactive	
C[Si](Cl)(Cl)CCC(F)(F)C(F)(F)C(F)(F)C(F)(F)C(F)(F)C(F)(F)F	inactive	
O=C(O)C(F)(F)C(F)(F)C(F)(F)OC(F)(F)F	inactive	
NCC(F)(F)C(F)(F)C(F)(F)C(F)(F)C(F)(F)C(F)(F)C(F)(F)C(F)(F)F	inactive	
CCOC(=O)CC(=O)C(F)(F)C(F)(F)F	inactive	
O=S(=O)(OCC(F)(F)F)C(F)(F)C(F)(F)C(F)(F)C(F)(F)F	inactive	
